In PubChem BioAssay (Tox21):
Records with an inconclusive call do not appear. The source made the active and inactive calls. Unless noted, the call rests on the fitted dose curve; in most records, active means well fitted curve in the direction sought with a large enough effect in the repeat runs; inconclusive means weak or mixed curves; inactive means no such curve, though single readings can be large; an effect the other way counts as inactive or inconclusive.

Assays:
[1] = qHTS assay to identify small molecule agonists of the NFkB signaling pathway (AID 1159509; active means well fitted curve in the direction sought with a large enough effect in the signal ratio in the repeat runs, not every such curve was filed as active; the % refers to the signal ratio; further: on the % scale 0 is the no-effect control and ±100 the full control effect)
In short: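 Readout: FRET fluorescence, 405 nm excitation, 460/530 nm emission; beta-lactamase expression disrupts FRET. Cells: ME-180 stably carrying NF-kB-driven bla reporter. Compound exposure 5 hr, 37 C, 5% CO2.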

[2] = qHTS assay to identify small molecule agonists of the NFkB signaling pathway - cell viability counter screen (AID 1159515; calls by dose curve; further: on the % scale 0 is the no-effect control and ±100 the full control effect; nearly all actives have a fitted effect of over 55% in size)
In short: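 Parallel cytotoxicity counter screen in ME-180 cells carrying an NFkB-response-element beta-lactamase reporter, 2,000 cells/well. Compound exposure lasted 5 hr at 37 C, 5% CO2. Cell viability was quantified by CellTiter-Glo luminescence.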

[3] = qHTS assay to identify small molecule agonists of the endoplasmic reticulum stress response signaling pathway (AID 1159516; active means well fitted activation curve with a large enough effect in the signal ratio in the repeat runs, not every such curve was filed as active; the % refers to the signal ratio; further: on the % scale 0 is the no-effect control and ±100 the full control effect)
In short: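 Using a HeLa line with an ESRE-driven beta-lactamase gene, agonist activity was measured by FRET substrate fluorescence (460 and 530 nm emission) after cells were treated with compounds for 5 hr at 37 C and 5% CO2.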

[4] = qHTS assay to identify small molecule agonists of the endoplasmic reticulum stress response signaling pathway - cell viability counter screen (AID 1159517; calls by dose curve;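 further: HeLa cells carrying an ER stress response element beta-lactamase reporter; on the % scale 0 is the no-effect control and ±100 the full control effect; nearly all actives have a fitted effect of over 50% in size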)
In short: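 After overnight attachment, ESRE-bla HeLa cells were treated with Tox21 library compounds for 5 hr. CellTiter-Glo luminescence, read 30 min post-addition at room temperature, reported viability.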

[5] = qHTS assay to identify small molecule antagonists of the retinoid-related orphan receptor gamma (ROR-gamma) signaling pathway - cell viability counter screen (AID 1159520); further: on the % scale 0 is the no-effect control and ±100 the full control effect; nearly all actives have a fitted effect of over 50% in size
In short: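 Cytotoxicity was read from cellular ATP (CellTiter-Glo luminescence) after 16 hr at 37 C with 1 uM doxycycline induction. The inducer was added 2 hr after compound transfer to Tet-on ROR gamma CHO cells.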

[6] = biological target: Nuclear receptor ROR-gamma (Homo sapiens) (UniProt P51449); assay: qHTS assay to identify small molecule antagonists of the retinoid-related orphan receptor gamma (ROR-gamma) signaling pathway (AID 1159521;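 further: CHO cells with doxycycline inducible ROR-gamma driving an RORE luciferase reporter; top concentration of the series differs between compounds; on the % scale 0 is the no-effect control and ±100 the full control effect; nearly all actives have a fitted effect of over 50% in size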)
In short: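 RORγ antagonism is scored from reduced reporter luminescence in Tet-on CHO cells. Induction used 1 uM final doxycycline hyclate for 16 h at 37 C, following a 2 h compound exposure.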

[7] = qHTS assay to identify small molecule agonists of the AP-1 signaling pathway - cell viability counter screen (AID 1159525; calls by dose curve; further: nearly all actives have a fitted effect of over 55% in size)
In short: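 Intracellular ATP by Cell Titer Glo luminescence (30 min, RT) in the same ME-180 AP-1-bla wells after the 5 h compound exposure at 37 °C. Normalised to tetra n-octyl ammonium bromide and DMSO controls.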

[8] = qHTS assay to identify small molecule agonists of the AP-1 signaling pathway (AID 1159526; calls by dose curve; further: potency means the concentration at half of the fitted maximal effect)
[9] = biological target: Retinoic acid receptor RXR-alpha (Homo sapiens) (UniProt P19793); assay: qHTS assay to identify small molecule agonists of the RXR signaling pathway (AID 1159527; calls by dose curve; further: on the % scale 0 is the no-effect control and ±100 the full control effect; nearly all actives have a fitted effect of over 35% in size)
Sequence of Retinoic acid receptor RXR-alpha (Homo sapiens) (P19793 whole entry, looked up): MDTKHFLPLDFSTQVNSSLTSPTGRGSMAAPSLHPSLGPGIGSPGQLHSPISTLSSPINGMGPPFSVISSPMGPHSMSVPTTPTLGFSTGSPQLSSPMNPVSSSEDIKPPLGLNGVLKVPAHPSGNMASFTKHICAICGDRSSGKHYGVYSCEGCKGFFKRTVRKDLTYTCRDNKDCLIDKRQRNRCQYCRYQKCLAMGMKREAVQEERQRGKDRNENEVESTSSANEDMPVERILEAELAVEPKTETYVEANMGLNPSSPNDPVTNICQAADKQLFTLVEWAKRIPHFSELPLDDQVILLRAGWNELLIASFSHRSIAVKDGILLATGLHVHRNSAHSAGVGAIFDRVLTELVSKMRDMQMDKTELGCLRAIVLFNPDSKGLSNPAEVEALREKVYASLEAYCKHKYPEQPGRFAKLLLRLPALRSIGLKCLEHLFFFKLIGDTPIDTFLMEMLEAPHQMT
In short: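 qHTS of the Tox21 10K library in GeneBLAzer RXR-alpha HEK 293T cells carrying a beta-lactamase reporter […]; 16 hr treatment, 9-cis retinoic acid as agonist control, FRET read-out.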

[10] = qHTS assay to identify small molecule agonists of the RXR signaling pathway - cell viability counter screen (AID 1159529); further: on the % scale 0 is the no-effect control and ±100 the full control effect; nearly all actives have a fitted effect of over 50% in size
In short: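 Cell viability is measured by CellTiter-Glo luminescence, 30 min at room temperature, in wells already read for beta-lactamase. Engineered HEK 293T cells (RXR-alpha-UAS-bla) are dosed 16 hr at 37 C. Tetraoctyl ammonium bromide serves as positive control.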

[11] = qHTS assay to identify small molecule antagonists of the retinoid acid receptor (RAR) signaling pathway - cell viability counter screen (AID 1159551); further: on the % scale 0 is the no-effect control and ±100 the full control effect; nearly all actives have a fitted effect of over 35% in size
In short: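 ATP-based viability, C3RL4 cells, 6 h at 37 C with 1 uM final retinol co-added after compound; luminescence read 30 min post CellTiter-Glo, RT.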

[12] = qHTS assay to identify small molecule antagonists of the retinoic acid receptor (RAR) signaling pathway (AID 1159552)
In short: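 Quantitative HTS in C3RL4 RARE-luciferase reporter cells. Compounds were added with 1 uM (final) retinol; luminescence was read after 6 hr.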

[13] = qHTS assay to identify small molecule agonists of the retinoic acid receptor (RAR) signaling pathway (AID 1159553); settings: C3RL4 RARE luciferase reporter, agonist, 6 h; activation: at 73.3 µM (top of the series) unless noted; further: on the % scale 0 is the no-effect control and ±100 the full control effect
In short: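 Quantitative high-throughput format: the Tox21 10K library was tested on C3RL4 RARE-luciferase cells for 6 hr at 37 C and 5% CO2, with luminescence measured after a 30 min room-temperature reagent step.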

[14] = biological target: Luciferin 4-monooxygenase (Photinus pyralis) (UniProt P08659); assay: qHTS assay to identify small molecule inhibitors of firefly luciferase (AID 1224835); further: on the % scale 0 is the no-effect control and ±100 the full control effect; nearly all actives have a fitted effect of over 25% in size
Sequence of Luciferin 4-monooxygenase (Photinus pyralis) (P08659 whole entry, looked up): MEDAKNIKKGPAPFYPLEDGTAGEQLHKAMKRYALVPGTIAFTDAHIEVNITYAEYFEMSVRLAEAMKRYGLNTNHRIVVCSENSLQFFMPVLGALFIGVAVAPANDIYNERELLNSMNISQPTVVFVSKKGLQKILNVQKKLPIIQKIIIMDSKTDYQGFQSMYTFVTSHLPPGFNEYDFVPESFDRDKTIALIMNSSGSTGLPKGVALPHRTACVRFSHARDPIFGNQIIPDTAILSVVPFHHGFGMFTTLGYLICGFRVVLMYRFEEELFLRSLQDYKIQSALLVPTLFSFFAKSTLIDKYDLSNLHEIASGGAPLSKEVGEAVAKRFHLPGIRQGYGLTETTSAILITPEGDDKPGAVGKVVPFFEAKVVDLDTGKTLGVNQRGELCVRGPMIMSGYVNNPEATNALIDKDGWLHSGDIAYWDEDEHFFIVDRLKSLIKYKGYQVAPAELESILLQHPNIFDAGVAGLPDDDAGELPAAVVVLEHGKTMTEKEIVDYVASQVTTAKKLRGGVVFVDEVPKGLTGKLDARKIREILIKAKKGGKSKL
In short: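 Inhibition of purified Photinus luciferase is measured by luminescence. Substrate levels (D-luciferin, ATP) sit at their KM values. Each compound is tested in a concentration series.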

[15] = qHTS assay to identify small molecule agonists of the constitutive androstane receptor (CAR) signaling pathway - cell viability counter screen (AID 1224836); further: on the % scale 0 is the no-effect control and ±100 the full control effect; nearly all actives have a fitted effect of over 45% in size
In short: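 Counter screen multiplexed with the CAR reporter readout: HepG2 cells co-transfected with hCAR and the CYP2B6-2.2kb construct receive a 15-concentration compound series and 0.75 uM PK11195 (final), then CellTiter-Fluor fluorescence is read after 23 h.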

[16] = qHTS assay to identify small molecule antagonists of the constitutive androstane receptor (CAR) signaling pathway - cell viability counter screen (AID 1224837); further: on the % scale 0 is the no-effect control and ±100 the full control effect; nearly all actives have a fitted effect of over 45% in size
In short: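 Cells are seeded, rested 4 hr at 37 C/5% CO2, dosed with compound (15-point series) and 50 nM CITCO, incubated a further 23 hr, and then CellTiter-Fluor reagent is added before fluorescence is read. The line is HepG2 with stable hCAR and CYP2B6-2.2kb.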

[17] = biological target: Nuclear receptor subfamily 1 group I member 3 (Homo sapiens) (UniProt Q14994); assay: qHTS assay to identify small molecule antagonists of the constitutive androstane receptor (CAR) signaling pathway (AID 1224838);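 further: HepG2 cells stably expressing hCAR with CYP2B6 luciferase reporter stimulated by CITCO; on the % scale 0 is the no-effect control and ±100 the full control effect; nearly all actives have a fitted effect of over 40% in size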
Sequence of Nuclear receptor subfamily 1 group I member 3 (Homo sapiens) (Q14994 whole entry, looked up): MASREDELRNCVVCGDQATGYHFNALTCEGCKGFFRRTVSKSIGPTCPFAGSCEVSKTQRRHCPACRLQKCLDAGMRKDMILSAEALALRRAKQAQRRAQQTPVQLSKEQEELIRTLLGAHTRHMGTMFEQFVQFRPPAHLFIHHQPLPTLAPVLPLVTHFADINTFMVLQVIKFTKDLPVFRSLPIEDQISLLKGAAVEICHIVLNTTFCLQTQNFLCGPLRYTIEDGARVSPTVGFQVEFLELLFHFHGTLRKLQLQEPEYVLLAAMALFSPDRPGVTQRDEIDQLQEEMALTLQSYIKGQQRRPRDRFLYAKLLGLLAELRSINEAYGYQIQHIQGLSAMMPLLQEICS
In short: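 Luminescence from a CYP2B6-2.2kb promoter reporter in hCAR-expressing HepG2 cells reflects CAR signaling. Cells received compounds at 15 concentrations and 50 nM CITCO (final), then incubated 24 h at 37 C/5% CO2.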

[18] = qHTS assay to identify small molecule antagonists of the estrogen related receptor (ERR) signaling pathway from Tox21 library - cell viability counter screen (AID 1224834); further: on the % scale 0 is the no-effect control and ±100 the full control effect; nearly all actives have a fitted effect of over 30% in size
In short: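 Compounds in DMSO were pinned onto ERR cells that had been incubated for 6 h, and the plates were held at 37 C for 17.5 h. CellTiter-Fluor reagent was then added and fluorescence was measured after 30 min.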

[19] = qHTS assay to identify small molecule antagonists of the estrogen related receptor (ERR) signaling pathway - cell viability counter screen (AID 1224818);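 further: viability measured after 17.5 h of compound exposure; on the % scale 0 is the no-effect control and ±100 the full control effect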
In short: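 Quantitative high-throughput viability counter screen in ERR cells. Compounds (DMSO) incubated 17.5 h at 37 C; read-out was CellTiter-Fluor fluorescence.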

[20] = qHTS assay to identify small molecule antagonists of the estrogen related receptor signaling pathway with the pleiotropic PPARgamma coactivator (PGC) cell viability counter screen (AID 1224822; further: on the % scale 0 is the no-effect control and ±100 the full control effect)
In short: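 Cytotoxicity in the PGC/ERR cell line is assessed with CellTiter-Fluor, read as fluorescence intensity 30 min after reagent addition, following 17.5 h compound treatment at 37 C.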

BrCCBr
inactive: outcome [1] | outcome [2] | outcome [3] | outcome [4] | Potency [5] | Potency [6] | Potency [7] | Potency [8] | Potency [9] | Potency [10] | outcome [11] | Potency [12] | Potency [13] | Potency [14] | Potency [15] | Potency [16] | Potency [17]

c1ccc(-c2ccccc2)cc1
inactive: outcome [1] | outcome [2] | outcome [3] | outcome [4] | Potency [5] | Potency [6] | Potency [7] | Potency [8] | Potency [9] | Potency [10] | outcome [11] | Potency [12] | Potency [13] | Potency [14] | Potency [15] | Potency [16]

CCC12COCN1COC2
inactive: outcome [1] | outcome [2] | outcome [3] | outcome [4] | Potency [5] | Potency [6] | Potency [7] | Potency [8] | Potency [9] | Potency [10] | outcome [11] | Potency [14] | Potency [15] | Potency [16] | Potency [17]

c1ccc(OP(Oc2ccccc2)Oc2ccccc2)cc1
inactive: outcome [1] | outcome [2] | outcome [3] | outcome [4] | Potency [6] | Potency [7] | Potency [8] | Potency [9] | Potency [10] | outcome [11] | Potency [18] | Potency [14] | Potency [15] | Potency [16] | Potency [17]

C1CC2OC2CC1C1CO1 (stereo not drawn)
inactive: outcome [1] | outcome [2] | outcome [3] | outcome [4] | Potency [6] | Potency [7] | Potency [8] | Potency [9] | Potency [10] | outcome [11] | Potency [12] | Potency [13] | Potency [18] | Potency [14] | Potency [15] | Potency [16] | Potency [17]

C#CCN(C)[C@H](C)Cc1ccccc1
inactive: outcome [1] | outcome [2] | outcome [3] | outcome [4] | Potency [7] | Potency [8] | Potency [9] | Potency [10] | outcome [11] | Potency [12] | Potency [13] | Potency [14] | Potency [15] | Potency [16]

CCCCCCCCCCCC#N
inactive: outcome [1] | outcome [2] | outcome [3] | outcome [4] | Potency [6] | Potency [7] | Potency [8] | Potency [9] | Potency [10] | outcome [11] | Potency [14] | Potency [15] | Potency [16] | Potency [17]

C=C(C)CCl
inactive: outcome [1] | outcome [2] | outcome [3] | outcome [4] | Potency [6] | Potency [7] | Potency [8] | activation [9] 1.01% [at 6.98 µM] | Potency [10] | outcome [11] | Potency [18] | Potency [14] | Potency [15] | Potency [16] | Potency [17]

CC(NC(C)(C)C)C(=O)c1cccc(Cl)c1 (stereo not drawn)
inactive: outcome [1] | outcome [2] | outcome [3] | outcome [4] | Potency [6] | Potency [7] | Potency [9] | Potency [10] | outcome [11] | outcome [19] | outcome [20] | Potency [14] | Potency [15] | Potency [16]
active: Potency [8] 36.8 µM
